# Gal4-VP16 FLuc: counter-screen for ROR gamma inhibitors: Gal4-VP16 reporter; Drosophila S2 Gal4-VP16 UAS-luciferase, luminescence, 20 h; Potency, µM (titrated, usually from 53.6 µM), actives largely listed as inhibitors; hit rate 3.5% among 310,000;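 further: Gal4-VP16 expression switched on by copper sulfate through the metallothionein promoter; nearly all actives have a fitted effect of over 50% in size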
# PLK1 PBD block: PLK1 (human) polo-box domain binding inhibition; Plk1 PBD binding of FITC phosphopeptide, fluorescence polarization; Potency, µM, usual class: inhibitors; hit rate 2.8% among 360,000; further: series mostly up to about 57 µM; nearly all actives have a fitted effect of over 65% in size
# Sfp PPTase inh: blocks B. subtilis Sfp PPTase activity | Potency, µM, hits mostly inhibitors | Biochemical Sfp PPTase activity, qHTS | hit rate 3.5% among 310,000 | AID 1490 | Q9F4F7;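 further: the enzyme is Sfp with the accession as filed and its product quenches rhodamine fluorescence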
#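 With Hepes-Na pH 7.6 buffer containing 10 mM MgCl2, Sfp (15 nM) modified BHQ-2-YbbR (12.5 uM) using rhodamine-CoA (5 uM). Two reads 30 minutes apart at 525/598 nm yielded each well's rate.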
# ALDH1A1 block: inhibitors of human aldehyde dehydrogenase 1A1; Purified ALDH1A1, NADH fluorescence, propionaldehyde substrate; Potency, µM (series often up to 75.3 µM), actives largely listed as inhibitors; hit rate 7.3% among 220,000; AID 1030; active means well fitted inhibition curve with a large enough effect, not every such curve was filed as active; inconclusive means small, poorly fitted or top-dose-only effect, or another doubt; inactive means no such curve, though single readings can be large or run the other way
# RORg inh: ROR gamma (mouse) transcription inhibition. Potency, µM (highest dose often 53.6 µM), actives largely listed as inhibitors. Drosophila S2 Gal4-RORgamma UAS-luciferase reporter, 20 h. hit rate 5.4% among 310,000; further: nearly all actives have a fitted effect of over 60% in size
# Target sequence (P51450 whole entry, looked up, the tested form may be a part): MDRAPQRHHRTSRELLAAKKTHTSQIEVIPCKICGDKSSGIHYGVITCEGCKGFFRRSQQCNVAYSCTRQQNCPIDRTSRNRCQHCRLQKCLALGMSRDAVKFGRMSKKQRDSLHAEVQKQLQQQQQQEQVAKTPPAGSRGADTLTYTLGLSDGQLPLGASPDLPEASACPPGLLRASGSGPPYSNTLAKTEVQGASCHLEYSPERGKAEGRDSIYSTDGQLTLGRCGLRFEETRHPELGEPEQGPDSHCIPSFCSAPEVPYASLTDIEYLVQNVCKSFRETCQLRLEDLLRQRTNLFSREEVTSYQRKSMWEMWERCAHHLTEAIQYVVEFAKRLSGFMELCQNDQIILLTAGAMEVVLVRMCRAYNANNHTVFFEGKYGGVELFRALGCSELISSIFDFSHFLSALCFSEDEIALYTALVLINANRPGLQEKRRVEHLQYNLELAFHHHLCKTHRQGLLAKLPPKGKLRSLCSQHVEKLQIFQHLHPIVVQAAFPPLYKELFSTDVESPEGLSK
#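 Stable Schneider cell line, Gal4 DNA-binding domain fused to ROR gamma, UAS-luciferase. Cmpd 1 hr RT → CuSO4 700 uM final → 20 hr RT → luciferase reagent 10 min → luminescence.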
# Hits are given with their value; . = inactive; ? = inconclusive; / = no result shown; [ ] = another dose, or the depositor's remark. An excerpt weighted towards active compounds, which were near 12% of everything screened. Unless noted, the call rests on the fitted dose curve; in most records, active means well fitted curve in the direction sought with a large enough effect; inconclusive means small, poorly fitted or top-dose-only effect, or another doubt; inactive means no such curve, though single readings can be large; an effect the other way counts as inactive or inconclusive.
SMILES,Gal4-VP16 FLuc,PLK1 PBD block,Sfp PPTase inh,ALDH1A1 block,RORg inh
CC1=C(C(=O)Nc2ccccc2C(F)(F)F)C(c2sccc2C)NC(=S)N1 (centres undefined),.,.,.,4.47µM,20µM
CCOC(=O)C1=C(c2cccc(F)c2)NC(=S)NC1C (centres undefined),?,?,.,1.58µM,14.1µM
COc1ccc(C(=O)Nc2cccc(/C=C(\CCC(=O)O)c3nc4ccccc4s3)c2)cc1,.,11µM,.,/,?
O=C1C(Nc2ccccc2)=C2CCCC=C2N1c1ccccc1,.,.,.,13µM,.
O=C(NC(=S)N(CCO)Cc1ccccc1)c1ccc(F)cc1Cl,2.82µM,.,.,/,0.562µM
COc1ccc(S(=O)(=O)N/N=C\c2ccc3c(c2)OCO3)c(OC)c1,11µM,.,.,/,?
CCN(CC)CCn1c(SCC(=O)Nc2ccc(F)cc2)nc2c(sc3ccccc32)c1=O,.,/,.,?,?
N#Cc1c(Nc2ccccc2Cl)s[nH]c1=O,3.2µM,?,4µM,/,1.3µM
O=C(Nc1nc(-c2cccc3ccccc23)cs1)c1cnccn1,?,.,.,.,14µM
CCCNC(=O)OC[C@@H]1O[C@H](CCO/N=C(\C)CCC(=O)OC[C@@H]2O[C@H](c3ccccc3)C=C[C@@H]2Oc2ccc(OC)cc2)C=C[C@@H]1Oc1ccc(OC)cc1,.[10 µM],/,.,.[13.5 µM],.[10 µM]
CC(C)CNC(=O)COC(=O)c1c2c(nc3ccccc13)/C(=C/c1cccs1)CC2,?,.,45µM,.,.
Nc1[nH]c(C(=O)c2ccccc2)c(-c2ccncc2)c1C(=O)NCc1ccc(Cl)cc1,/,.,/,/,/
O=C(O)C1CCc2nc(NCc3ccccc3)nc(NCc3ccccc3)c2C1 (centres undefined),/,.,/,/,/
CN1C2=C(C(=O)CC(C)(C)C2)C(c2cccs2)C2=C1CC(C)(C)CC2=O,/,.,/,/,/
COC(=O)c1ccc2nc(-c3ccc(Cl)cc3)c(Cc3cccc(Cl)c3)n2c1,/,.,/,/,/
COc1ccc(/C=C/C(=O)NC(=S)NNC(=O)Cc2cccs2)cc1,?,.,.,.,11.2µM
O=C(O)c1c(-c2ccccc2)oc2ccc(O)cc12,.,.,.,/,.
CC1CC(=O)C2=C(C1)Nc1nc3ccccc3n1C2c1cccnc1 (centres undefined),.,.,.,?,.
O=C(Nc1cccc2nsnc12)c1ccc(-c2cccc(Cl)c2)o1,?,?,25µM,?,?
O=c1c(-c2ccccc2)nc2cnc(N3CCOCC3)nc2n1Cc1cccs1,.,/,.,?,.
c1ccc2c(-n3ccnc3)nc(-c3ccoc3)nc2c1,.,/,.,.,.
CNc1ncnc2c1ncn2[C@H]1C[C@H](OP(=O)(O)O)[C@@H](COP(=O)(O)O)O1,/,/,/,.,/
COc1cccc(N2CCN(c3ncnc4c3[nH]c3ccccc34)CC2C)c1 (centres undefined),14µM,/,.,35µM,?
CCOC(=O)N1C2c3ccccc3C(c3ccccc32)N1C(=O)OCC,/,.,/,/,/
Cc1nn2c(C(F)(F)F)cc(-c3ccc(Cl)cc3)nc2c1C(=O)N1CCOCC1,.,.,?,11µM,.
SMILES,Gal4-VP16 FLuc,PLK1 PBD block,Sfp PPTase inh,ALDH1A1 block,RORg inh
CC(=O)Nc1sc2c(c1C(N)=O)CCC2,.,.,.,.,?
O=C(CC12CC3CC(CC(C3)C1)C2)NC(=S)N1CCCCC1,3.55µM,.,.,20µM,4.47µM
COc1cccc(/C(O)=C2/C(=O)C(=O)N(CCN3CCOCC3)C2c2cccnc2)c1 (centres undefined),.,.,.,3.5µM,.
Nc1nc(-c2ccccn2)nc(N)c1Cc1ccccc1F,.,.,.,.,6.31µM
CC(=O)NC(CC(=O)NC1CCCc2ccccc21)c1ccccc1 (centres undefined),.,.,.,/,.
CN(C)CCN1C(=O)C(=O)/C(=C(/O)c2ccccc2)C1c1ccccc1F (centres undefined),.,.,.,18µM,.
O=C1OC2(CCCCC2)OC(=O)C1=CNc1nccs1,.,.,.,?,.
COc1ccc(-c2c(C(=O)c3ccc(Br)cc3)[nH]c(N)c2C(=O)c2ccccc2)cc1OC,/,.,/,/,/
CC(C)NC(=O)C1(C)CN(S(C)(=O)=O)CC(=O)N1Cc1ccco1 (centres undefined),/,.,/,/,/
Cc1nc2ccc(C(=O)NCCCn3ccnc3)cn2c1N(C)C(=O)CCc1ccccc1,/,.,/,/,/
C[C@@H]1CC2C3CCC4=CC(=O)C=C[C@]4(C)[C@@]3(F)[C@@H](O)C[C@]2(C)[C@@]1(O)C(=O)COC(=O)c1cccc(S(=O)(=O)O)c1 (some centres undefined),.,/,.,/,.
O=C(NC(=S)N1CCN(C2CCCCC2)CC1)c1ccccc1,3.16µM,.,.,.,0.891µM
Cc1cccc(C(=O)O/N=C(\N)c2ccccn2)c1,10µM,.,.,/,13µM
O=C(Nc1cc(S(=O)(=O)N2CCOCC2)ccc1N1CCCCC1)c1ccccc1Br,/,4.7µM,/,/,/
COc1ccc(N2CCC(CNC(=S)Nc3ccc(C)cc3C)C2)cc1 (centres undefined),?,?,50.1µM,/,0.631µM
CCCSCCCNC(=O)c1ccc(NC(=O)C2=CSCCO2)cc1,.,.,.,/,.
O=C(Cc1ccc(F)cc1)NCC1CCCO1 (centres undefined),.,.,.,.,11.2µM
Cc1ccc(C(=O)N/N=C/c2cc(Br)ccc2O)cn1,1.1µM,?,.,/,2.5µM
O=C(O)c1cccc(N/N=C/c2ccc(F)c(F)c2)c1,.,.,.,?,.
Cc1cccc(CSC(Nc2ccc(F)cc2)=C(C#N)C#N)c1,?,.,.,.,?
O=C(O)c1ccc(/C=N/n2cc(-c3ccccc3)[nH]c2=S)cc1,.,.,17.8µM,/,.
OC[C@@H]1O[C@H](n2cnc3c(/C=C(\O)c4ccccc4)ncnc32)[C@H](O)[C@@H]1O,/,/,/,.[13.5 µM],/
O=C(NNC(=O)c1ccccc1OCc1ccccc1)c1ccccc1F,.,.,.,/,.
COc1ccc(-n2c(=O)c3ccccc3n(CC(=O)Nc3cc(C)on3)c2=O)cc1OC,.,.,45µM,.,.
COc1ccc(S(=O)(=O)N(CC(=O)N2CCN(c3ccccc3OC)CC2)c2ccccc2)cc1,.,.,.,7.1µM,.
SMILES,Gal4-VP16 FLuc,PLK1 PBD block,Sfp PPTase inh,ALDH1A1 block,RORg inh
COc1ccc(-c2ccc(CCC(=O)O)n2CC(=O)Nc2ccccc2C)cc1,.,.,.,/,.
OC(c1ccc(CN2CCCCC2)cc1)c1ncc(-c2ccccc2)[nH]1 (centres undefined),/,.,/,/,/
CCc1ccc(C(C)NC(=O)c2cc(C)oc2C)cc1 (centres undefined),?,?,15.8µM,?,?
COCCN(C(=O)Cc1cccs1)C(C(=O)NCc1ccc(OC)cc1)c1ccc(C)cc1 (centres undefined),.,.,.,2µM,.
Cc1cc(NC(=O)CC#N)n(-c2nc3ccccc3[nH]2)n1,?,.,.,/,?
O=c1[nH]c(C2CCCN(S(=O)(=O)c3ccccc3)C2)nc2c1nnn2Cc1ccccc1Br (centres undefined),.,.,.,/,.
COC(=O)C/C=C\[C@@H](C)[C@H]1C=C[C@H](O)[C@@H](CO)O1,.[10 µM],/,.,.[13.5 µM],.[10 µM]
CCOC(=O)C(C)Oc1cccc2c(=O)n(CC(=O)N3CCCc4ccccc43)ccc12 (centres undefined),.,.,.,20µM,.
CCC(=O)O[C@@H](OP(=O)(CCCCc1ccccc1)CC(=O)N1C[C@H](C2CCCCC2)C[C@H]1C(=O)O)C(C)C (some centres undefined),.,/,.,/,.
COc1ccc(CNc2ncncc2-c2ccc3c(c2)OCO3)c(OC)c1,.,/,?,?,.
O=C(Nc1ncccn1)c1ccc([N+](=O)[O-])o1,?,.,.,.,14.1µM
